This is an account of results in ChEMBL document CHEMBL1961873, “Compounds: GSK PKIS; Assays: Nanosyn kinase panel” (2012).

The structures appear in SMILES notation.

The target in assay [1] is MAP/microtubule affinity-regulating kinase 3 (Homo sapiens) (UniProt P27448). The note with it: at 1 µM.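 Note: reported values are averaged percent inhibition of MARK3.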
For assay [2], the target named is T1, MAP/microtubule affinity-regulating kinase 4 (Homo sapiens) (UniProt Q96L34).
T1 sequence (whole entry): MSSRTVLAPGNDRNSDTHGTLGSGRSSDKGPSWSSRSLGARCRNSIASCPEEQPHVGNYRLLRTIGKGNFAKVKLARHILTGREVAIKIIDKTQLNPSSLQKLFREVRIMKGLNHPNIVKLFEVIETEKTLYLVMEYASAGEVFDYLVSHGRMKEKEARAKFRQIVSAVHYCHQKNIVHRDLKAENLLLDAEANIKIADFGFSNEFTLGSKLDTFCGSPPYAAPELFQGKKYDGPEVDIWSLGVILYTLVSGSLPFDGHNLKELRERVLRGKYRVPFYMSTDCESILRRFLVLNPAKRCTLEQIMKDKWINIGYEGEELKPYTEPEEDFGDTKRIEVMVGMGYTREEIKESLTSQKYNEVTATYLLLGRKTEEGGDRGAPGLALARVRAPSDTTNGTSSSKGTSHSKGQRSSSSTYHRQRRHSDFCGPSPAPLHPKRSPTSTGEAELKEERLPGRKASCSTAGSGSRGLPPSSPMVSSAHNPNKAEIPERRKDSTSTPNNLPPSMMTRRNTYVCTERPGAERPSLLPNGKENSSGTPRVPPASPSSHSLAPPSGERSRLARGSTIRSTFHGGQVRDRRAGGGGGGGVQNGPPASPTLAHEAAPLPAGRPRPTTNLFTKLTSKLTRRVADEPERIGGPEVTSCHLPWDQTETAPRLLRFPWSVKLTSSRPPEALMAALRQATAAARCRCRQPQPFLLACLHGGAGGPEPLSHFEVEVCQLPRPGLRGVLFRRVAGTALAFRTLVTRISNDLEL
The following applies: at 0.1 µM.

Assay [3] concerns the target T1, MAP/microtubule affinity-regulating kinase 4 (Homo sapiens). The following applies: at 1 µM.
Assay [4] addresses Maternal embryonic leucine zipper kinase (Homo sapiens) (UniProt Q14680). The note with it: at 0.1 µM.
For assay [5] the target is unchanged. The following applies: at 1 µM.
For assay [6], the target named is MAP kinase-interacting serine/threonine-protein kinase 1 (Homo sapiens) (UniProt Q9BUB5). The note with it: at 0.1 µM.
MAP kinase-interacting serine/threonine-protein kinase 1 (Homo sapiens), sequence (Q9BUB5 whole entry, looked up): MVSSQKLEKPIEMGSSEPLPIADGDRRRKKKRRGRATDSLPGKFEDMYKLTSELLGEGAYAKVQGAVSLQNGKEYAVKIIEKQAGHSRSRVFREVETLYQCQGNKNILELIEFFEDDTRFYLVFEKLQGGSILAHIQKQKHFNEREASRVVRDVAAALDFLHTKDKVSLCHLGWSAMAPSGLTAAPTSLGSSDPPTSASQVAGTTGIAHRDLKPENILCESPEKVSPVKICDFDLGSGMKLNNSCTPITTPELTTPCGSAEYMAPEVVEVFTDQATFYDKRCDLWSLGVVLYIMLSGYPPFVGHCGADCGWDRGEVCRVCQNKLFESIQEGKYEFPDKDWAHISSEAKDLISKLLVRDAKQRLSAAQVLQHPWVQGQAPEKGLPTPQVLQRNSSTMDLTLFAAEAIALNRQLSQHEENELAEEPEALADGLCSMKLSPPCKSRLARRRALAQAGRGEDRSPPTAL
Assay [7] has the same target. The note with it: at 1 µM.
Assay [8] concerns the target MAP kinase-interacting serine/threonine-protein kinase 2 (Homo sapiens) (UniProt Q9HBH9). The note with it: at 0.1 µM.
Assay [9] has the same target. The note with it: at 1 µM.
Assay [10] has as its target Serine/threonine-protein kinase MARK2 (Homo sapiens) (UniProt Q7KZI7). The following applies: at 0.1 µM.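 Note: mean percent inhibition of PAR-1Balpha kinase activity, reported from the GSK PKIS screen.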

Maternal embryonic leucine zipper kinase (Homo sapiens), sequence (Q14680 whole entry, looked up): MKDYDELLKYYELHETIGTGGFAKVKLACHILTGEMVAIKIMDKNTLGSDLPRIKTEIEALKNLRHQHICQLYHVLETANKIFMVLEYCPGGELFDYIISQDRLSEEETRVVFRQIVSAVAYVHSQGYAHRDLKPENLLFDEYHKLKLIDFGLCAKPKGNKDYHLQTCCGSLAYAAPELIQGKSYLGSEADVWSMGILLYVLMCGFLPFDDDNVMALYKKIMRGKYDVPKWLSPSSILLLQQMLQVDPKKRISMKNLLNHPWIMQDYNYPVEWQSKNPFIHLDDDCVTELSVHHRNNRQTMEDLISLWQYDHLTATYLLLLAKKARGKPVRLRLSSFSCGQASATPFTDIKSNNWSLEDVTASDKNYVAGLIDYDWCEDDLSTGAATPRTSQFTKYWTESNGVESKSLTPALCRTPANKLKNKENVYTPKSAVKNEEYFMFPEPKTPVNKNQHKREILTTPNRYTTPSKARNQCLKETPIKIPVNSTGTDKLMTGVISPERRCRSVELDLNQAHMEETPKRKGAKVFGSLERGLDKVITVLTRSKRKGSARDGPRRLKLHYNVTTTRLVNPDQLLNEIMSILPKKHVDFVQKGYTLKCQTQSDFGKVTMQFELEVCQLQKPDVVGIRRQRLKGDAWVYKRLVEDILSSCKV
MAP/microtubule affinity-regulating kinase 3 (Homo sapiens), sequence (P27448 whole entry, looked up): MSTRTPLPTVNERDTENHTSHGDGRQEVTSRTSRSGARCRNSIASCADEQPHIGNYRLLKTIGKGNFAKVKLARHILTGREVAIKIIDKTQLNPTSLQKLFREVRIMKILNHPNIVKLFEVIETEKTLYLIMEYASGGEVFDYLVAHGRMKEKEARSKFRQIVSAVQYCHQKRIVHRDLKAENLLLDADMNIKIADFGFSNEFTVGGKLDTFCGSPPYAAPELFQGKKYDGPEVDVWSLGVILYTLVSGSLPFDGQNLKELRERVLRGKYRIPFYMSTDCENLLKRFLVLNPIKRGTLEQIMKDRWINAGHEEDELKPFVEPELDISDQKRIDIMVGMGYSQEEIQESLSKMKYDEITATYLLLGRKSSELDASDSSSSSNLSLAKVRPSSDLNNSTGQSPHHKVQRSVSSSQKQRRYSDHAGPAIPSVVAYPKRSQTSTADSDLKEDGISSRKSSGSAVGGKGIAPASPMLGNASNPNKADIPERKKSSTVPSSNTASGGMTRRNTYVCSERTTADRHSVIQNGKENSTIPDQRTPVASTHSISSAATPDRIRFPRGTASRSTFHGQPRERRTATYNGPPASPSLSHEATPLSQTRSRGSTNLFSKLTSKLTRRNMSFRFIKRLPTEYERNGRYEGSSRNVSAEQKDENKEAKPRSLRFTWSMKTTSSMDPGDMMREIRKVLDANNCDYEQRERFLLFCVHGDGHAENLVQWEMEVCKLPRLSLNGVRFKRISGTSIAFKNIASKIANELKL
Serine/threonine-protein kinase MARK2 (Homo sapiens), sequence (Q7KZI7 whole entry): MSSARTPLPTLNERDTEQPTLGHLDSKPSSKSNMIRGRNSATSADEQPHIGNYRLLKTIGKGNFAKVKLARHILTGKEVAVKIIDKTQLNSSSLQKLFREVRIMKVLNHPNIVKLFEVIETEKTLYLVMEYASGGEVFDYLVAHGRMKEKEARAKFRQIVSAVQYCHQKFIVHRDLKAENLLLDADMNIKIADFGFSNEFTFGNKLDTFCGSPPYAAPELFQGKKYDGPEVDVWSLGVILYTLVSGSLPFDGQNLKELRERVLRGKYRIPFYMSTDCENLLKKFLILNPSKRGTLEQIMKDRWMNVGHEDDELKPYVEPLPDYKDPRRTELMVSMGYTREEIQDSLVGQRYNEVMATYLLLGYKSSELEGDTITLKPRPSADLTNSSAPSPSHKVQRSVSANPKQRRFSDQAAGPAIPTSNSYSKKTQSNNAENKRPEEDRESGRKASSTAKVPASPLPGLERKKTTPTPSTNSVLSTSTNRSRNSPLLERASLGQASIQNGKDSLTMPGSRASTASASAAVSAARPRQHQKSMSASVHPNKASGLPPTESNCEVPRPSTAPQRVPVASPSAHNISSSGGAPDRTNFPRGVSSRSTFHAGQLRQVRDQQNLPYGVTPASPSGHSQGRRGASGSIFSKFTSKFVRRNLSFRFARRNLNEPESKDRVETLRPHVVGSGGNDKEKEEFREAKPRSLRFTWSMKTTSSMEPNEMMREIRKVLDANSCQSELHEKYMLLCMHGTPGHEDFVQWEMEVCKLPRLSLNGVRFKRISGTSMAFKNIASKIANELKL
MAP kinase-interacting serine/threonine-protein kinase 2 (Homo sapiens), sequence (Q9HBH9 whole entry, looked up): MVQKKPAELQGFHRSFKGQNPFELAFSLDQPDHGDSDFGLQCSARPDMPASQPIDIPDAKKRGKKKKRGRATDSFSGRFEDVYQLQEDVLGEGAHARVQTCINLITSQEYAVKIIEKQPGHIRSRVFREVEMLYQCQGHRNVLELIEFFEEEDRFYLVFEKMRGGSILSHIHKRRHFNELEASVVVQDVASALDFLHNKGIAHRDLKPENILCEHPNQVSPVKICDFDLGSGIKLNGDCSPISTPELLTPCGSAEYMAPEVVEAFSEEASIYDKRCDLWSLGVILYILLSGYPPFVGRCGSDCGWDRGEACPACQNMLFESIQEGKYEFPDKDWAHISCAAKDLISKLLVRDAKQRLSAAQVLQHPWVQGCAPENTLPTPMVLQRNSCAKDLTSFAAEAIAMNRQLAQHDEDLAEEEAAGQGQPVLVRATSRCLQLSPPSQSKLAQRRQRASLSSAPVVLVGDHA

Take `COc1cc(C=NNc2ncnc3c2cnn3Cc2ccccc2)ccc1O`: the inhibition was 4.6% in assay [1]; 1.11% in [2]; 3.25% in assay [3]; 13.2% in assay [4]; 47.1% in assay [5]; -2.04% in [6]. Moreover, the inhibition is 0.25% in [7], -0.35% in assay [8], 1.29% in assay [9] and 1.79% in assay [10].
Take `COc1cccc(-n2ncc3c(N/N=C/c4ccncc4)ncnc32)c1`: the inhibition in assay [1] was 7.7%; in assay [2], 1.15%; in [3], 5.01%; in [4], 2.47%; in assay [5], 6.51%; in assay [6], 23.2%. In addition, the inhibition amounted to 70.4% in [7], 15.2% in [8], 59.2% in assay [9] and 1.24% in assay [10].
With `COc1cc2c(cc1Nc1nc(Nc3ccsc3C(N)=O)c3cc[nH]c3n1)N(C(=O)CN(C)C)CCC2`, the inhibition came to 4.97% in assay [1]; 0.47% in assay [2]; 0.65% in assay [3]; 1.24% in assay [4]; 11.3% in [5]; 0.63% in assay [6]. The inhibition was 0.17% in assay [7], -0.68% in assay [8], 0.28% in [9] and 2.05% in assay [10].
On to `Nc1nonc1-c1nc2cnccc2n1C1CCCCC1`, for which the inhibition in assay [1] is 24.2%; in assay [2], 2.83%; in assay [3] it was 10.8%; in [4] it was 10.3%; in assay [5] it was 74.6%; in assay [6] it was -0.38%. For the same compound, the inhibition in assay [7] is 4.63%; in assay [8], 0.19%; in assay [9], 8.42%; in assay [10], 3.67%.
Take `CCn1c(-c2nonc2N)nc2c(C#CC(C)(C)O)ncc(OCC3CCNCC3)c21`: the inhibition in [1] was 68.8%; in [2] it was 10.5%; in assay [3] it was 54.5%; in assay [4], 6.83%; in assay [5], 31.6%; in [6], 1.39%. In addition, the inhibition in assay [7] was determined as 9.05%; in assay [8] it was 0.56%; in [9], 4.38%; in assay [10], 11.3%.
As for `NS(=O)(=O)c1ccc(-c2ccc3c(NC(=O)C4CC4)n[nH]c3c2)cc1`, the inhibition in [1] turned out to be 5.56%; in assay [2], 0.63%; in assay [3], 2.61%; in assay [4], 0.83%; in assay [5] it was 1.42%; in assay [6], 4.28%. In addition, the inhibition in assay [7] amounted to 17.9%; in assay [8], 0.71%; in [9], 6.29%; in assay [10] it was 0.75%.
Regarding `Fc1ccc(-c2ncn(C3CCNCC3)c2-c2ccnc(Oc3ccccc3)n2)cc1`, the inhibition in assay [1] is -0.46%; in assay [2], 1.68%; in assay [3], 1.42%; in [4], 3.76%; in assay [5], 4.43%; in assay [6], 1.38%. Further, the inhibition is 2.07% in assay [7], 1.12% in assay [8], 0.76% in assay [9] and -1.21% in [10].
For `COc1cccc(COc2cc(-n3cnc4ccccc43)sc2C(N)=O)c1`, the inhibition in assay [1] was 2.02%; in [2] it was 1.15%; in [3] it was 1%; in [4] it was -2.92%; in [5], -8.42%; in assay [6], 1.73%. Also, the inhibition in [7] was 12%; in [8], -0.04%; in assay [9] it was 6.31%; in assay [10], -2.23%.
In the case of `Cc1cc(-c2ccco2)cc(C)c1/C=C/c1cncc(-c2nn[nH]n2)c1`, the inhibition in assay [1] is 1.64%; in assay [2] it was 1.35%; in assay [3], 1.35%; in assay [4] it was 1.3%; in assay [5] it was 0.19%; in assay [6] it was 3.16%. Moreover, the inhibition in assay [7] amounted to 29.9%; in [8], 4.58%; in assay [9] it was 35.2%; in assay [10], 1.91%.
Regarding `CCn1c(-c2nonc2N)nc2c(C#CCN)ncc(OCCCN)c21`, the inhibition in [1] was 11.4%; in assay [2] it was 3.8%; in assay [3], 6.19%; in assay [4] it was -1.84%; in assay [5] it was 16%; in [6], -0.19%. The inhibition in [7] came out at 7.05%; in assay [8] it was 5.13%; in [9] it was 10.2%; in assay [10] it was 7.01%.
With `CCn1c(-c2nonc2N)nc2c(C#CC(C)(C)O)nc(O[C@@H](CN)c3ccccc3)cc21`, the inhibition in assay [1] is 101%; in assay [2], 74.5%; in [3], 90.7%; in assay [4], 42.2%; in [5], 90.4%; in assay [6], 0.51%. Besides, the inhibition in assay [7] was 6.37%; in [8], 5.3%; in assay [9] it was 33.1%; in [10], 63.9%.
On to `NC(=O)c1sc(-n2cnc3cc(C(F)(F)F)ccc32)cc1OCc1ccccc1Br`, for which the inhibition in assay [1] was 0.82%; in assay [2], 2.12%; in [3], 1.92%; in assay [4], 4.69%; in assay [5] it was 0.55%; in [6] it was 1.99%. In addition, the inhibition in [7] was 2.87%; in assay [8], 1.3%; in [9] it was 2.88%; in [10], -0.02%.
As for `NS(=O)(=O)c1ccc(N/C=C2\C(=O)Nc3ccc4ncsc4c32)cc1`, the inhibition in assay [1] was 42.9%; in assay [2], 11%; in [3] it was 46.3%; in assay [4], 38.6%; in assay [5], 89.5%; in [6] it was 4.69%. The inhibition in assay [7] was determined as 24%; in assay [8], 0.94%; in [9] it was 10.5%; in assay [10] it was 6.29%.
For `CCn1c(-c2nonc2N)nc2c(C#CC(C)(C)O)ncc(OC[C@@H]3CCCN3)c21`, the inhibition worked out at 67.9% in assay [1]; 11.6% in assay [2]; 55.2% in assay [3]; 1.75% in assay [4]; 18.4% in assay [5]; 1.39% in [6]. The inhibition in assay [7] was 1.82%; in assay [8], 0.48%; in assay [9], -0.07%; in [10], 12.9%.

What is called inhibition is the relative decrease from the control value, in per cent.
